Data reported in paper PMC4336329 (PLoS ONE, 2015).
The whole screen tested about 310,000 compounds, of which about 14,000 (4.5%) showed an effect of 50% or more. The effect is printed as a negative number. This is one part of a sample in which strong results are shown more often than they occur.

The compounds below were run against human ether-à-go-go-related gene (hERG) potassium channel (human, UniProt Q12809) (assay: primary screen, population patch clamp on CHO cells stably expressing hERG; higher = less effect of the substance).
Chain of human ether-à-go-go-related gene (hERG) potassium channel (Q12809 whole entry, looked up): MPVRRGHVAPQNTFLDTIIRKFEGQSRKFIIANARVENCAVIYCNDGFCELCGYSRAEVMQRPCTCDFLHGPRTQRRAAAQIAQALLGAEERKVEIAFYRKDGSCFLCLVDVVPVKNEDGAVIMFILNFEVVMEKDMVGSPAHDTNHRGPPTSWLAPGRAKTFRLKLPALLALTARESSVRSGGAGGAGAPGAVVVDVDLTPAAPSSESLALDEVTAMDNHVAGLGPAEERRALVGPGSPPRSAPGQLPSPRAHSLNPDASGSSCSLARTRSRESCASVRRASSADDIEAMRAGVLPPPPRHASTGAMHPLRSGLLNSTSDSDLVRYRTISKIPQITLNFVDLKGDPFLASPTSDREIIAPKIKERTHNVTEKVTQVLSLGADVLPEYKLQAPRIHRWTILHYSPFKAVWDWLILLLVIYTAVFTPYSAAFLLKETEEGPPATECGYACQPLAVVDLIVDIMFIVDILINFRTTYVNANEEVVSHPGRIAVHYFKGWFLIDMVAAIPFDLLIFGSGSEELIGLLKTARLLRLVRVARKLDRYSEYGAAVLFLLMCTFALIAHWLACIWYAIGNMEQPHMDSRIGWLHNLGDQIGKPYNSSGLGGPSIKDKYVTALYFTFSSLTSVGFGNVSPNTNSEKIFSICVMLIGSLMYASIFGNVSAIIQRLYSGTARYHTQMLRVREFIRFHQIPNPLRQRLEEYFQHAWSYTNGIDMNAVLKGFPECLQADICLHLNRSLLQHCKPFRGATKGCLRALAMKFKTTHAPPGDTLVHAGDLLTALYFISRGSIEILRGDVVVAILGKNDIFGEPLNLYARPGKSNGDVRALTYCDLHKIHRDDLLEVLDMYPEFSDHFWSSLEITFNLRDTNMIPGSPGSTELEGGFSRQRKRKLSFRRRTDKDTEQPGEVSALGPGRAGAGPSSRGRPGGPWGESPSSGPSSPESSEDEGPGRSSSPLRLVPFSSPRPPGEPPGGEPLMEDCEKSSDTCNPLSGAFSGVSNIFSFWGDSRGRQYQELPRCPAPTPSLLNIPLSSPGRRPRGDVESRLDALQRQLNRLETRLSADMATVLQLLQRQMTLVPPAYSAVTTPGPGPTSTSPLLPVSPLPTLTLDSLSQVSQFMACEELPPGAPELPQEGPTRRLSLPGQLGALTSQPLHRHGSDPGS
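Note: peak tail current of the secondary pulse compared with the same well before compound.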

Row | Compound | hERG current change (%, negative = inhibition) at 10uM [%]
1 | Nc1nonc1-n1nnc(C(=O)N/N=C/c2cccc(O)c2)c1CN1CCCC1 | 7.84
2 | Cc1ccccc1CN1CCN(CCCc2ccccc2)C(CCO)C1 (stereo not shown) | -70
3 | C#CCOCCOCCOCCNc1nc(N2CCN(C(=O)Cn3cc(CC(C)O)nn3)CC2)nc(N2CCN(C(=O)Cn3cc(CC(C)O)nn3)CC2)n1 (stereo not shown) | -7.58
4 | O=C(CSc1nc2ccccc2c(=O)n1CCC(=O)N1CCN(c2ccccc2)CC1)NCC1CCCO1 (stereo not shown) | -45.6
5 | Cc1cc(C(F)(F)F)nc(SCC(=O)NC2CCCCC2)n1 | -10
6 | COc1cccc2sc(N(CCCN(C)C)C(=O)C(c3ccccc3)c3ccccc3)nc12.Cl | -72.7
7 | N#Cc1nc(COc2ccc(Cl)cc2)oc1N1CCCC1 | -38.9
8 | COCCNC(=O)C1(C)C=CC2(CCCCC2)N1C(=O)c1ccccc1 (stereo not shown) | 5.19
9 | O=C(COC(=O)/C=C/c1ccc(Cl)cc1)NCCN1C(=O)CSC1=O | -21.2
10 | Cc1cc(NC(=O)c2cnn3cccnc23)n(-c2ccccc2)n1 | -61.8
11 | CSc1ccc(CN(C)CC(=O)NC(C)c2ccccc2)cc1 (stereo not shown) | -83.9
12 | COc1cc(C(=O)N2CCN(c3ccc(C)cc3C)CC2)cc(OC)c1OC | -19.7
13 | CCOC(=O)C1(Cc2cccc(OC)c2)CCN(C/C=C/c2ccc(OC)cc2)CC1 | -72.3
14 | Br.CCOc1ccccc1OCC(=O)NN1Cc2ccccc2C1=N | -73.5
15 | O=C(O)c1ccc(NS(=O)(=O)c2ccc(C(=O)Nc3ccccc3)cc2)cc1 | -8.65
16 | COc1ccc(CN2CCCC(C(=O)N3CCCCC3)C2)c(OC)c1.O=C(O)C(=O)O (stereo not shown) | -26.7
17 | Cc1noc(C)c1COC(=O)C1COc2ccccc2O1 (stereo not shown) | 15.2
18 | CC(OC(=O)/C=C/c1ccco1)C(=O)Nc1cccc([N+](=O)[O-])c1 (stereo not shown) | 6.57
19 | O=C1C=C(c2ccc3[nH]ccc3c2)CCC1 | 16.3
20 | COC(=O)C1=C(C)N=C2SC(C)C(=O)N2C1c1cccs1 (stereo not shown) | 7.16
21 | O=C(O)c1ccccc1C(=O)c1ccc(N2CCCC2)c([N+](=O)[O-])c1 | 13.8
22 | COc1ccc(-c2csc(NC(=O)c3ccc(S(=O)(=O)N4CCc5ccccc5C4)cc3)n2)c(OC)c1 | 23
23 | CC(C)NC(=O)C(Cc1ccccc1)N1C(=O)c2ccccc2C1=O (stereo not shown) | -4.63
24 | Cc1ccc(Cn2nc(C)c(NC(=O)CSc3nc4c(c(C(F)(F)F)n3)CCc3ccccc3-4)c2C)cc1 | 13.1
25 | Cc1ccccc1N1CCN(C2CCCN(C(=O)c3csc(C(C)C)n3)C2)CC1 (stereo not shown) | -43
26 | CN(CCNC(=O)c1cn(C)c2ccc(S(=O)(=O)N(C)C)cc2c1=O)CCc1ccccc1 | -27.1
27 | CN(Cc1cccs1)C(=O)c1ccc(S(=O)(=O)NCc2ccco2)cc1 | -54.2
28 | COCCn1nnnc1C(c1cccs1)N1CCCC(C)C1.Cl (stereo not shown) | 17.9

Row | Compound | hERG current change (%, negative = inhibition) at 10uM [%]
29 | N#Cc1ccc(CN2CCN(C(=O)c3cn(Cc4ccccc4)nc3-c3cccnc3)CC2)cc1 | -72.9
30 | CC(c1ccco1)N(C(=O)c1ccc(S(=O)(=O)N2CCCCC2)cc1)c1ccccn1 (stereo not shown) | -4.75
31 | O=[N+]([O-])c1ccc(N2CCN(CCO)CC2)c2ncccc12 | -45.4
32 | COc1ccc(OC)c(/C=N\NC(=O)c2ccc(COc3ccc(C)cc3[N+](=O)[O-])o2)c1 | 16.2
33 | CCCn1c(N2CCN(Cc3ccc(Cl)cc3)CC2)nc2ccccc21.Cl | -69.8
34 | O=C(CSc1ncn[nH]1)Nc1ccc2c(c1)OCCO2 | -26.9
35 | Cc1cccc(OC(C)C(=O)N(Cc2cccs2)C2CCS(=O)(=O)C2)c1C (stereo not shown) | -14.8
36 | COc1ccc(CNC(=O)CN(C)Cc2ccc(SC)cc2)cc1 | -65.2
37 | COCCn1c(Br)nc2c1c(=O)n(C)c(=O)n2C | 8.14
38 | CC1CCC(NC(=O)CCS(=O)(=O)c2ccc3c(c2)CC(C)N3C(=O)C2CC2)CC1 (stereo not shown) | 7.85
39 | CCN(CC)CCNC(=O)c1c(C)n(-c2ccccc2)c2cc(Br)c(OC)cc12 | -51.5
40 | Cc1ccccc1C(=O)N1CCC(C(=O)Nc2ccc3c(c2)OCCO3)CC1 | 5.7
41 | CC(Sc1nnc(C2CC2)n1C1CC1)C(=O)Nc1cccc(S(=O)(=O)N2CCOCC2)c1 (stereo not shown) | -11.8
42 | O=C(NCCCN1CCOCC1)c1ccc(Sc2ccc(F)cc2)c([N+](=O)[O-])c1 | -33.3
43 | Cc1cccc(-n2c(-c3ccccc3)c[nH]c2=S)c1C | 14.6
44 | O=S(=O)(c1ccccc1)N1CCN(C(=S)Nc2ccc(F)cc2)CC1 | -3.33
45 | CCc1cccc(NC(=O)C2CCCN2S(=O)(=O)c2ccc3c(c2)n(C)c(=O)c(=O)n3C)c1 (stereo not shown) | -9.62
46 | O=C(NCCCN=C1NS(=O)(=O)c2ccccc21)c1ccc(S(=O)(=O)N2CCOCC2)cc1 | 4.24
47 | O=c1c2oc3ccccc3c2ncn1Cc1ccc(Cl)cc1 | 11.7
48 | OC(CN1CCN(c2cccc(Cl)c2)CC1)c1ccc(F)cc1 (stereo not shown) | -47.2
49 | COc1ccc(S(=O)(=O)N2CCN(c3ccccc3OC)CC2)cc1OC | -2.71
50 | Cc1nc(C(=O)Nc2ccccc2Cl)cc2c1[nH]c1ccccc12 | 0.837
51 | CCN(CC)CCn1c2c(c(SCC(=O)Nc3ccc4c(c3)OCO4)nc1=O)CCC2 | -39.2
52 | CCc1ccc(NC(=O)[C@@H](NC(=O)[C@@H]2Cc3ccccc3CN2)C(C)CC)cc1 (stereo partly shown) | -13.6
53 | COc1ccccc1CC(=O)N1CCN(c2ccccc2)CC1 | 9.19
54 | Cc1cccn2c(=O)c3cc(C(=O)N4CCOCC4)n(C)c3nc12 | -32.1
55 | CCCCCCCC1c2c(c(C)c(C)oc2=O)Oc2c(C)c(C)oc(=O)c21 | 11.9
